# Source: PubChem
# Sampled rows, rich in hits. Any-hit rate of the full collection: about 7.3%.
# NPC1 promoter act – activators of NPC1 promoter | Huh7 NPC1 promoter luciferase reporter, 24 h | 2.4% of 320,000 active | Potency, µM (highest dose often 9.22 µM), hits mostly activators; also: nearly all actives have a fitted effect of over 60% in size
#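 Stable NPC1-promoter luciferase Huh7 line; cpd (DMSO) 24 h, 37 °C, 5% CO2; Amplite luciferase reagent 10 min RT; luminescence readout. qHTS format.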
# FLuc modulator – inhibits or activates purified firefly luciferase, miR-21 counter-screen; P08659; AID 588342; 6.9% of 360,000 active; Potency, µM (series often up to 57.5 µM), usual class: inhibitors; purified FLuc, Km substrates, luminescence inhibition; also: nearly all actives have a fitted effect of over 55% in size
# Target sequence (P08659 whole entry, looked up): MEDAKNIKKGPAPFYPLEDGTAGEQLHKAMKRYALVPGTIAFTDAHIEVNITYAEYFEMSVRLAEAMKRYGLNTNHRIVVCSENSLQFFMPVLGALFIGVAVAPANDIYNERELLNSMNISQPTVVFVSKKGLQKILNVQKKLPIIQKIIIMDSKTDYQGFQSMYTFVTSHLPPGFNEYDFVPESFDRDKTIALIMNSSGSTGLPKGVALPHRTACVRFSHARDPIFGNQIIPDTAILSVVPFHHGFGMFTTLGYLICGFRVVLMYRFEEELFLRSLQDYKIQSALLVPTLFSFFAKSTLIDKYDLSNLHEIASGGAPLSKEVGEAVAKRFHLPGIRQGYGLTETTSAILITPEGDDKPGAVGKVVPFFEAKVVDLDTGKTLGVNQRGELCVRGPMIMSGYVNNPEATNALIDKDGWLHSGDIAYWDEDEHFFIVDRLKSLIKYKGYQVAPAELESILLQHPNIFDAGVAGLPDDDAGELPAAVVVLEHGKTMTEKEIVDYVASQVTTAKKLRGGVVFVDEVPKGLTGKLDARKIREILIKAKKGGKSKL
#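 Purified P. pyralis luciferase, 10 nM final, with Km-level 10 uM D-luciferin and 10 uM ATP in 50 mM Tris acetate pH 7.5, 10 mM Mg acetate, 0.01% Tween-20, 0.05% BSA; 6-point qHTS titration about 60 µM downward; luminescence read.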
# KinaseGlo FLuc – Kinase-Glo luciferase inhibition (counter-screen) | Q27757 | Kinase-Glo luciferase, ATP luminescence, 8 min | Potency, µM (series often up to 38.3 µM), actives largely listed as inhibitors | 0.28% of 200,000 active; also: nearly all actives have a fitted effect of over 60% in size
#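 Light output from Kinase-Glo luciferase with luciferin and 10 uM ATP in 50 mM imidazole pH 7.2, KCl, MgCl2, Tween 20, BSA; compound pin-delivered, 8-min ambient incubation, then luminescence read.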
# SMN2 splice enh – increases expression of the SMN2 splice variant | Potency, µM (series often up to 46.1 µM), actives largely listed as activators | AID 1458 | HEK293 SMN2-luciferase splicing reporter, luminescence, 30-36 h | 2.8% of 210,000 active; also: nearly all actives have a fitted effect of over 55% in size
#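 qHTS luciferase splicing reporter: luminescence rises when SMN2 exon 7 is included in transfected HEK293 cells. Compound exposure lasted 30-36 h at 37C, with 4.5 mM final sodium butyrate as control, followed by a ONE-Glo read.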
# ELG1 genotox – genotoxicity induction in ELG1-luciferase HEK293T cells | 1.3% of 330,000 active | HEK293T ELG1-luciferase reporter, luminescence, 16 h | Potency, µM (top dose mostly 46 µM), usual class: activators; also: nearly all actives have a fitted effect of over 60% in size
#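 HEK293T cells expressing luciferase-tagged ELG1 were treated with compound or DMSO for 16 hr at 37°C. Luciferase activity was then read after 30 min with ONE-Glo at room temperature; rising signal flags genetic stress.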
# Rab9 prom act – activators of Rab9 promoter; Huh7 Rab9 promoter-luciferase reporter, luminescence, 24 h; Potency, µM (top dose mostly 9.22 µM), most hits filed as activators; 2.8% of 320,000 active; AID 485297; also: nearly all actives have a fitted effect of over 60% in size
#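 Rab9 promoter-driven luciferase in stably transfected Huh7 cells; 1500 cells/well rested 2 h, exposed to compound in DMSO for 24 h at 37 °C, 5% CO2. Luminescence read 10 min after adding luciferase reagent at ambient temperature.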
# A number is an active result; - = inactive; ? = inconclusive; . = not tested or not shown; [ ] = dose if it differs, or a comment. Calls follow the shape of the dose curve; as a rule, active = well fitted curve in the direction sought with a large enough effect; inconclusive = small, poorly fitted or top-dose-only effect, or another doubt; inactive = no such curve, though single readings can be large; an effect the other way counts as inactive or inconclusive.
SMILES,NPC1 promoter act,FLuc modulator,KinaseGlo FLuc,SMN2 splice enh,ELG1 genotox,Rab9 prom act
COc1ccc2cc3cc(C(=O)NCCN4CCN(c5ccccc5F)CC4)oc3nc2c1,-,-,-,-,-,-
CC(C)c1ccc(C2NC(=O)c3ccccc3O2)cc1 (centres undefined),-,9.5µM,.,.,?,-
O=C(COc1ccc(Cl)cc1Cl)NCc1ccco1,-,23.9µM,-,-,?,?
Cc1cc(NC(=O)c2c(F)cccc2Cl)no1,-,-,-,-,-,-
CCN(c1ccc(OCC(=O)OCC(=O)c2c(N)n(C)c(=O)n(C)c2=O)cc1)S(=O)(=O)c1ccccc1,-,12µM,-,-,-,-
Cc1nnc(-c2ccccc2)o1,-,-,.,.,-,-
COCCNC(=O)CN(Cc1ccc2c(c1)OCO2)C(=O)CCC(=O)Nc1nccs1,-,-,-,-,-,-
Cc1cccc(CC(C)NC(=O)c2cc(COc3ccc(C)c(C)c3)on2)n1 (centres undefined),?,21µM,.,.,-,?
Cc1ccccc1NC(=O)Nc1ccccn1,?,-,.,.,-,?
CC1=C([N+](=O)[O-])C(c2ccc(O)c(O)c2)NC(=O)N1 (centres undefined),-,-,.,.,-,-[1.84 µM]
Cc1ccc(NC(=O)c2c(NC(=O)C(F)(F)F)sc3c2CCCCC3)cc1,.,10.7µM,.,-,.,.
COc1cccc(Cn2cccc(NC(=O)NCc3ccccc3)c2=O)c1,-,21µM,.,.,-,-
COc1ccc(C(=O)Nc2cc3c4c(c2)CC(=O)N4CCC3)c(OC)c1,?,15µM,.,.,?,?
COc1ccc(OC)c(CCNc2nccn(-c3ccc(C)c(C)c3)c2=O)c1,.,-,.,.,.,.
CCOc1ccccc1-c1cc(-c2ccccc2)nc2c1c(=O)n(C)c(=O)n2C,-,-,-,-,-,-
CCC(C)(C)C,.,.,.,-,.,.
S=C(NCCc1ccccc1)NCCc1ccccc1,4.5µM,15µM,-,13µM,?,4.5µM
Nc1nnc(SCC(=O)c2ccccc2)s1,-,-,-,-,-,-
CNc1nc(C)nc(-c2ccccc2O)n1,-,?,-,-,-,-
Cc1ccc(/C=c2\sc3nc(-c4cccnc4)nn3c2=O)cc1,-,4.8µM,-,-,-,-
Cc1cc(C(=O)OCC(=O)c2ccccc2)c2ccccc2n1,-,?,.,.,-,-
Cc1c(-c2ccc(OCc3ccccc3)cc2)nc2ccccc2c1C(=O)O,-,21.3µM,.,.,-,-
Cc1ccc(C2CC(c3ccco3)n3ncnc3N2)cc1 (centres undefined),-,-,-,-,-,-
Cc1ccc2nc(-c3cccnc3SCC(=O)N3c4ccccc4CC3C)[nH]c2c1 (centres undefined),?,5.4µM,?,14µM,?,?
C=CCSc1nsc(NC(=O)Nc2ccc(F)cc2)n1,-,24µM,.,.,-,-
SMILES,NPC1 promoter act,FLuc modulator,KinaseGlo FLuc,SMN2 splice enh,ELG1 genotox,Rab9 prom act
CCOC(=O)c1cc(-c2ccc3c(c2)OCCO3)n[nH]1,3.2µM,2.4µM,-,.,?,1.6µM
N#CC1=C(N)Oc2n[nH]c(-c3ccccc3)c2C12C(=O)Nc1ccccc12 (centres undefined),-,-,-,5.6µM,-,-
COc1ccccc1-n1nnnc1SCC(=O)Nc1cc(C)on1,-,-,-,-,-,-
O=C(O)CCC(=O)NN1C(=O)c2ccccc2NC1c1ccc(F)cc1 (centres undefined),-,-,.,.,-,-
COc1cc(C2Nc3ccc4ncccc4c3C3=C2C(=O)CCC3)cc(OC)c1O (centres undefined),-,-,-,10µM,?,-
O=S(=O)(c1ccc(Br)s1)N1CCCCC1,-,-,-,-,-,-
CCN(CC)CCOC(=O)c1ccc(NC(=O)c2cn(-c3ccccc3)nc2-c2cccs2)cc1,-,6.01µM,-,-,?,-
Cc1cc(C(=O)COC(=O)c2n[nH]c(=O)c3ccccc23)c(C)n1C(C)C,-,1.7µM,.,.,?,?
COc1ccccc1Nc1ncnc2c1nc1n2CCCC1,.,-,.,.,.,.
N#Cc1c(Cl)nc(SCc2ccccc2)nc1-c1ccccc1,-,-,-,-,-,-
CCOC(=O)c1[nH]c2ccc(OCC)cc2c1NC(=O)CN1CCCC(C)C1 (centres undefined),-,-,-,-,-,-
C=C(C)CNC(=S)NNC(=O)c1ccc(Br)cc1,-,-,-,-,-,-
CCSc1nnc([C@H](C)NC(=O)OC(C)(C)C)o1,-,-,-,-,-,-
O=C(CN1CCC(Cc2ccccc2)CC1)NC(=O)NCc1ccccc1,-,-,-,-,-,-
Cc1c(C(=O)Nc2ccccc2F)cnn1-c1ccccc1,2.5µM,5.4µM,.,.,8.2µM,1.4µM
COCCC(=O)N1CCC(Oc2ccc(C(=O)NCCCC3CCCC3)cc2)CC1,-,-,.,.,-,-
COC(=O)c1ccc(C)cc1,.,.,.,-,-,.
Cc1c(NC(=S)NC(=O)c2cc3ccccc3o2)cccc1C(=O)O,4µM,?,.,.,-,1.8µM
CCOC(=O)c1cn2nc(N3CCCC3)ccc2n1,0.5µM,2.1µM,.,.,?,0.32µM
O=C(O)c1cccc(NC(=S)NC(=O)c2ccc3ccccc3c2)c1,?,1.3µM,.,.,?,?
CC(C)Cc1ccc(/C=C/C(=O)N2CCCCC2)cc1,2.5µM,7.6µM,-,11µM,-,0.89µM
NC(=O)NC(CC(=O)NCCc1ccc(S(N)(=O)=O)cc1)c1ccc(Cl)cc1 (centres undefined),-,-,.,.,-,-
Nc1ccc(Oc2ncccn2)c(Cl)c1,-,-,.,.,-,-
O=C1C2C3C=CC(C3)C2C(=O)N1c1nc2ccccc2s1 (centres undefined),-,19µM,-,-,-,-
CCOc1cccc2cc(C(=O)Nc3nccs3)c(=O)oc12,-,2.4µM,-,-,-,-
SMILES,NPC1 promoter act,FLuc modulator,KinaseGlo FLuc,SMN2 splice enh,ELG1 genotox,Rab9 prom act
COc1cc(/C=N/NC(=O)c2ccccc2)ccc1O,-,?,-,-,?,-
Cc1ccc(C)c(N)c1,-,-,.,-,-,-
Cc1ccc(-n2c(C)cc(C=C(C#N)C#N)c2C)cc1,-,19µM,-,-,-,-
O=C(O)c1c2c(nc3ccccc13)/C(=C/c1ccc(O)cc1)CCC2,-,19µM,-,-,-,-
CCCc1cc(=O)oc2cc(OC3CCCCC3=O)ccc12 (centres undefined),-,-,.,.,-,-
COC(=O)c1cccc(Nc2c3c(nc4ccccc24)CCC3)c1,-,-,.,.,-,-
Cn1cc(/C=N/NC(=O)c2cccc([N+](=O)[O-])c2)c2ccccc21,-,-,-,-,?,-
COc1ccc2cc(-c3cc(C(=O)O)c4ccccc4n3)ccc2c1,0.11µM,0.067µM,7.9µM,?,?,?
O=[N+]([O-])c1cnccc1Nc1ccc(F)cc1,-,-,-,-,-,?
CC(C)=NN/C(N)=N/C(=S)Nc1ccc(C)cc1,-,4.8µM,-,-,?,-
